# Laboratory results as given in PubChem BioAssay.
# Calls of active or inactive are those of the source.
# Legend:
# [1] = anti-His antibody binders, primary screen, artefact control for SMM control protein annotation, biochemical, small-molecule microarray, 635 nm fluorescence (AID 1128); conditions: anti-His Alexa647 antibody binding, higher = more signal;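 note: score merges feature fluorescence with signal-to-noise for each printed compound spot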
# [2] = system: Human papillomavirus type 1a E7 protein (residues 1-88); assay: HPV1a E7 small-molecule binders, primary screen, biochemical, small-molecule microarray, residues 1-88, 635 nm (AID 1129); conditions: small-molecule microarray binding, fluorescence 635 nm; higher = more signal
# [3] = target: Focal adhesion kinase 1 (Homo sapiens) (UniProt Q05397); assay: small-molecule microarray binders of FAK, primary screen, biochemical, 635/667 nm fluorescence, BSA, DTT (AID 1130); conditions: PTK2 binding, 635 nm fluorescence, higher = more signal;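 note: composite of spot emission at 667 nm and signal to noise over triplicate slides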
# [4] = system: Fibrinogen (Alexa647-labelled); assay: fibrinogen binders on compound microarrays, profiling panel, artefact control for SMM control-protein annotation, biochemical, small-molecule microarray, 635/667 nm fluorescence (AID 1131); conditions: fibrinogen-A647 binding fluorescence, higher = more signal;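 note: z-score merges 667 nm fluorescence with per-spot signal-to-noise over triplicate slides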
# [5] = target: Follistatin (Homo sapiens) (UniProt P19883); assay: follistatin binders on small-molecule microarrays, primary screen, biochemical, small-molecule microarray, 635/667 nm fluorescence (AID 1132); conditions: FST binding, 635 nm fluorescence, higher = more signal
# [6] = target: Fibroblast growth factor 2 (Homo sapiens) (UniProt P09038); assay: FGF2 binders on small-molecule microarrays, primary screen, biochemical, small-molecule microarray, 635/667 nm fluorescence (AID 1133); conditions: small-molecule microarray binding, FGF2, fluorescence 635/667; higher = more signal
# [7] = mitochondrial membrane potential change in A549 cells, profiling panel, cell-based, JC-1 fluorescence, basal, 24 h, 100 nL (AID 1138); conditions: higher = more signal;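 note: A549 lung adenocarcinoma cells under basal conditions with no added stimulus; test concentration not given here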
# Lefty1 = Lefty1 binders on small-molecule microarrays, primary screen, biochemical, small-molecule microarray, 635/667 nm fluorescence (AID 1139); conditions: small-molecule microarray binding, fluorescence 635/667; higher = more signal
# [8] = system: wheat germ agglutinin (Triticum aestivum), Alexa647-labelled; assay: wheat germ agglutinin binders on compound microarrays, profiling panel, artefact control for SMM control-protein annotation, biochemical, small-molecule microarray, 635/667 nm fluorescence (AID 1140); conditions: WGA-A647 binding, 635 nm fluorescence, higher = more signal;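 note: score merges 667 nm feature emission with signal to noise over triplicate slides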
# [9] = target: Luciferin 4-monooxygenase (Photinus pyralis) (UniProt P08659); assay: firefly luciferase enzyme inhibitors, primary screen, biochemical, luminescence, purified enzyme, 2006 set (AID 1141); conditions: SteadyGlo luminescence, 30 min, higher = more signal, called active from +8 up or from −8 down;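 note: cell-free assay with purified firefly luciferase at 100 ng per well in PBS; test concentration not given here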
# Sequence of Luciferin 4-monooxygenase (Photinus pyralis) (P08659 whole entry, looked up): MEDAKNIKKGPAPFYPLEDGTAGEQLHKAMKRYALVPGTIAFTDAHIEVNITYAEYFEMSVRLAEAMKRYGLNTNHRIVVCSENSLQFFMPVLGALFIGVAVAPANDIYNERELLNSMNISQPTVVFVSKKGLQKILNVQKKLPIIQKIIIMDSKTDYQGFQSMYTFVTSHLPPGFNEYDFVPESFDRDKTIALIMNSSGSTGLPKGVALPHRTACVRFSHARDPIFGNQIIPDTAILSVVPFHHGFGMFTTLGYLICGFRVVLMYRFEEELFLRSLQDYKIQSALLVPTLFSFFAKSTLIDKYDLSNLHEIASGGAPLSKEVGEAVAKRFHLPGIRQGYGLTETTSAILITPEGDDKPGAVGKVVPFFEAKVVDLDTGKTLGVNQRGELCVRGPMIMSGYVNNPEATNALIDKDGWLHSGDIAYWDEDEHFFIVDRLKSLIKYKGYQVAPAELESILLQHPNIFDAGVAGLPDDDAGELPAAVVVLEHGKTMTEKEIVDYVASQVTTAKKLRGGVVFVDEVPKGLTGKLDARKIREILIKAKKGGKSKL
# Sequence of Fibroblast growth factor 2 (Homo sapiens) (P09038 whole entry, looked up): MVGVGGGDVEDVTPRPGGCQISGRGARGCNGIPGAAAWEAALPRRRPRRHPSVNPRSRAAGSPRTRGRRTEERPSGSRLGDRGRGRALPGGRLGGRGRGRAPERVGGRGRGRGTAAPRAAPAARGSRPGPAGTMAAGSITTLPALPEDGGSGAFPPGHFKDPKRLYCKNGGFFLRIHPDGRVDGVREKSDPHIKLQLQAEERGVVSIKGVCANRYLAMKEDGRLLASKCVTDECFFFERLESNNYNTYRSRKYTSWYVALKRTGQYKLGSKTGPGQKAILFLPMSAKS
# Sequence of Follistatin (Homo sapiens) (P19883 whole entry, looked up): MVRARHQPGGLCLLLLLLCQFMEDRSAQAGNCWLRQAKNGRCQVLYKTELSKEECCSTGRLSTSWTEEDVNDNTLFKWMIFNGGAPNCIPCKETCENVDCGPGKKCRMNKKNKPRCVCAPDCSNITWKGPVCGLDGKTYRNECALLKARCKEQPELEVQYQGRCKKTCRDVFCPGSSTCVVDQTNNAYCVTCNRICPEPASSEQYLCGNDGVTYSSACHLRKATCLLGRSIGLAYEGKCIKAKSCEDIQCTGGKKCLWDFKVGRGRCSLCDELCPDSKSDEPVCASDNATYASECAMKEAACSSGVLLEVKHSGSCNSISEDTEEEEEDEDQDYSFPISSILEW
# Sequence of Focal adhesion kinase 1 (Homo sapiens) (Q05397 whole entry, looked up): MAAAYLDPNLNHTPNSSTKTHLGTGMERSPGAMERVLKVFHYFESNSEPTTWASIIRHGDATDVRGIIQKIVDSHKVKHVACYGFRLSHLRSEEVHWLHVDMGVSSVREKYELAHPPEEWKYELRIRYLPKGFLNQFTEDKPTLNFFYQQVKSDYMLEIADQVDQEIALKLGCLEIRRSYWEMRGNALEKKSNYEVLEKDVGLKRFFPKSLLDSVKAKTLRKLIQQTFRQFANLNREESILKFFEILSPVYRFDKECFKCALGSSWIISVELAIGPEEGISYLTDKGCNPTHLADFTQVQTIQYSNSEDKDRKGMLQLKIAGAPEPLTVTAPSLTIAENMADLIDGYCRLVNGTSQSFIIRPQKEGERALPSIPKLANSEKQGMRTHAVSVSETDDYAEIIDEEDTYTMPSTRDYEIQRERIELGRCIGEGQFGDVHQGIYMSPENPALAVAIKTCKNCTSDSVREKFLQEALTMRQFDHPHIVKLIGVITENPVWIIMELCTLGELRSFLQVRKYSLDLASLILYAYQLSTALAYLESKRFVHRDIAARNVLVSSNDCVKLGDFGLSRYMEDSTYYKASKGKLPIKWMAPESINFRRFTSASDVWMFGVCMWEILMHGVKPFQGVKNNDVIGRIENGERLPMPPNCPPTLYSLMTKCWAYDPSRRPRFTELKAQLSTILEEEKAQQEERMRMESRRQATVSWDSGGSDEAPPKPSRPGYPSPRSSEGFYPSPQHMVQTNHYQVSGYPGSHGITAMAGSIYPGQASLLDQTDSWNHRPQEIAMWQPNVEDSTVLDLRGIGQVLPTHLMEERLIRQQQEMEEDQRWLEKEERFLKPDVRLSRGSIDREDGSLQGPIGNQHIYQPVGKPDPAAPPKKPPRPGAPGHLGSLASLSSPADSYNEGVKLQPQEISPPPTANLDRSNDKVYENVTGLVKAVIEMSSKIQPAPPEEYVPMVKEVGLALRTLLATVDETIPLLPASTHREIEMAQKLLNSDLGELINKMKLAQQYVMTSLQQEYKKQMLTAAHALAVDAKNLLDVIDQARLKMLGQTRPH
SMILES,composite z-score [1],composite z-score [2],composite z-score [3],composite z-score [4],composite z-score [5],composite z-score [6],z-score [7],composite z-score (Lefty1),composite z-score [8],z-score [9]
CC(C)N1C(=O)[C@@]2(c3ccc([N+](=O)[O-])cc3)CC(=O)N(CC34CC5CC(CC(C5)C3)C4)[C@@H]2c2ccc(CO)cc21,-0.193,-1.05,-0.553,-1.1,0.0163,-0.934,0.58,0.0347,1.23,-0.322 (inactive)
CCCCCCc1nc(CCCc2cc3c(c(CCCCCC)n2)[Si](C(C)C)(C(C)C)OC3)cc2c1[Si](C(C)C)(C(C)C)OC2,-0.658,-1.19,-0.0475,-1.14,0.597,-0.13,0.531,0.0479,-0.973,0.651 (inactive)
COCCOC(=O)N1C(=O)[C@@]2(c3cc(C#CCNC(N)=O)ccc31)[C@H](c1ccc(OCCO)cc1)N1[C@H](c3ccccc3)[C@H](c3ccccc3)OC(=O)[C@H]1[C@@H]2C(=O)N1CCc2cc(OC)c(OC)cc2C1,0.276,0.665,0.145,0.531,1.38,1.2,-1.41,0.658,0.848,-0.702 (inactive)
CN1CCC(CCCO)=CC1c1ccc(CN2CCCC2)cc1 (stereo not given),0.358,1.06,-0.0595,-0.294,1.42,1.65,0.0421,1.57,1.18,0.536 (inactive)
C=CCC(OC(C)=O)[C@@H]1[C@@H](N(Cc2cccc3ccccc23)C(=O)c2cccc3ccccc23)c2cc(OCCCO)ccc2N1C(=O)c1ccc2ccccc2n1 (stereo not given in full),0.833,-0.0829,0.791,0.868,1.05,0.494,-0.449,0.457,-0.243,1.01 (inactive)
C=CC[C@@]1(C(=O)N2CCOCC2)N=C(c2ccc(OCCCO)cc2)O[C@@H]1c1ccccc1N=[N+]=[N-],1.58,1.24,0.304,0.752,1.33,1.05,0.0318,0.135,1.13,-11.4 (active)
CC(C)CNC(=O)[C@@]1(c2ccc([N+](=O)[O-])cc2)CC(=O)N(CC23CC4CC(CC(C4)C2)C3)[C@@H]1c1ccc(CO)cc1,0.943,0.662,0.24,-0.0362,0.946,1.1,2.5,0.0651,0.358,-1.61 (inactive)
O=C1C[C@@](C(=O)NC2CC2)(c2ccc([N+](=O)[O-])cc2)[C@@H](c2ccc(CO)cc2)N1CC12CC3CC(CC(C3)C1)C2,0.294,0.831,0.473,0.934,1.21,0.0882,0.0799,0.427,0.553,1.12 (inactive)
CCOC(=O)C1=C[C@@H](C(C)C)N(S(=O)(=O)c2ccc(C)cc2)[C@H]1c1ccc(C(C)C)cc1,0.408,1.15,1.54,0.915,1.23,-0.067,2.96,0.752,0.734,2.41 (inactive)
COc1ccc(C(=O)Nc2cccc(CN3C(=O)[C@@]4(O[C@@H](CCn5cc(CCO)nn5)[C@H]([Si](C)(C)c5ccc(OC)cc5)[C@H]4C)c4ccccc43)c2)cc1,1.38,1.16,0.582,0.701,1.35,1.51,-0.0548,1.29,0.701,-0.775 (inactive)
COc1c(C)cc(-c2cc3c(c(-c4ccc(Oc5ccccc5)cc4)n2)[Si](C(C)C)(C(C)C)OC3)cc1C,-0.271,-0.582,-0.0939,-0.551,-0.228,0.515,0.577,0.38,-0.0472,0.279 (inactive)
COC(=O)c1ccc(C(O)C2C=CC3C(=O)N(c4ccccc4)C(=O)C3N2Nc2ccc(C#N)cc2)o1 (stereo not given),0.355,0.889,0.303,1,0.62,0.275,0.385,-0.0841,0.475,-1.32 (inactive)
CC(c1ccccc1)C(O)C1C=CC2C(=O)NC(=O)C2N1Nc1ccccn1 (stereo not given),1.28,0.997,-0.0073,0.675,1.12,0.458,0.845,0.335,0.528,-1.64 (inactive)
CCCCC=C[C@@H](NC(=O)c1ccco1)c1ccccc1,0.34,-1.19,-0.0668,1.01,0.487,0.133,-0.881,-0.337,0.653,2.18 (inactive)
CCOC(=O)C1=CCC(C(C)(C)C)N(S(=O)(=O)c2ccc(C)cc2)C1 (stereo not given),0.992,1.26,0.225,1.01,1.29,1.39,0.363,1,0.722,0.916 (inactive)
CCCCC=C[C@@H](NC(=O)c1cccs1)c1ccccc1,0.813,0.837,0.351,0.983,-0.145,0.067,0.679,-0.389,1.13,0.969 (inactive)

SMILES,composite z-score [1],composite z-score [2],composite z-score [3],composite z-score [4],composite z-score [5],composite z-score [6],z-score [7],composite z-score (Lefty1),composite z-score [8],z-score [9]
CCCCC(CC)C(O)C1C=CC2C(=O)N(c3ccccc3)C(=O)C2N1Nc1ccccc1 (stereo not given),0.804,1.19,0.462,0.881,0.858,-0.411,-0.99,-0.249,1.15,-0.15 (inactive)
C=CCC(OC(C)=O)[C@@H]1[C@@H](N(Cc2cc3ccccc3o2)C(=O)c2ccc(C)cc2)c2cc(OCCCO)ccc2N1C(=O)c1ccc2ccccc2c1 (stereo not given in full),0.192,-0.409,0.281,0.257,0.503,0.286,1.24,0.217,0.32,-1.76 (inactive)
COC(=O)c1ccc(OC)c(/C=C\CC(OC(C)=O)c2ccccc2)c1 (stereo not given),0.838,0.255,-0.0638,0.775,0.946,0.933,-0.363,0.741,1.11,-0.454 (inactive)
CCOC(=O)C[C@H]1[C@H](OC(=O)c2ccc(C(=O)c3ccccc3)cc2)[C@@H](NC(=O)C2CCCCC2)c2cc(OCCCO)ccc2N1C(=O)c1ccccc1,0.447,0.881,0.211,0.636,0.27,0.0816,2.14,0.166,0.203,-0.46 (inactive)
COCCOC(=O)N1C(=O)[C@@]2(c3cc(C#CC4=CCCCC4)ccc31)[C@H](C(=O)N1CCc3cc(OC)c(OC)cc3C1)[C@H]1C(=O)O[C@H](c3ccccc3)[C@H](c3ccccc3)N1[C@@H]2c1ccccc1OCCO,-0.13,0.487,-0.106,0.061,1.29,1.66,-1.11,1,0.747,-1.62 (inactive)
Cc1ccc(S[C@]2(C(=O)NCC(C)C)CC(=O)N(Cc3ccccc3Cl)[C@@H]2c2ccc(CO)cc2)cc1,1.8,-1.41,-1.09,-0.804,-1.5,-1.21,1.37,-2.17,0.208,-0.79 (inactive)
CN(C)CCCCNC(=O)[C@H]1C[C@H]2C(=O)N[C@@H](Cc3ccccc3)C(=O)N2[C@H]1c1ccc(O)cc1,0.499,1.16,-0.366,0.986,1.34,1.64,-0.884,1.31,1.2,0.999 (inactive)
CC1=C2[C@@H](CCc3ccccc3)OB(O)C[C@@H]2n2c(=O)n(-c3ccccc3)c(=O)n2C1,0.324,0.479,0.233,0.923,0.794,0.618,0.235,0.897,0.0099,-0.85 (inactive)
COCCOC(=O)N1C(=O)[C@@]2(c3cc(C#Cc4ccc(OC)cc4)ccc31)[C@H](C(=O)N1CCN(c3ncccn3)CC1)[C@H]1C(=O)O[C@H](c3ccccc3)[C@H](c3ccccc3)N1[C@@H]2c1ccc(O)cc1,0.136,0.64,1.2,-0.126,0.755,0.633,-0.334,0.331,0.428,-0.938 (inactive)
CN(C)C(=O)[C@@]1(CCC(=O)OC(C)(C)C)N=C(c2ccc(OCCCO)cc2)O[C@H]1c1ccccc1,3.44,1.11,0.384,0.65,0.381,-0.309,-0.457,-0.943,0.798,-0.874 (inactive)
C=C(COC)C(=O)CC[C@@H](OC(=O)c1cccnc1)c1ccc(CO)o1,-0.131,0.0982,-0.111,0.39,1.18,1.46,0.217,0.911,-0.0265,-2.05 (inactive)
O=c1cccc(C=Cc2ccccc2)o1,-0.23,-0.191,-0.599,-0.58,-0.723,-1.63,0.302,-0.282,-0.531,1.35 (inactive)
[N-]=[N+]=Nc1ccccc1[C@@H]1OC(c2ccc(OCCCO)cc2)=N[C@]1(CCS(=O)(=O)c1ccccc1)C(=O)N1CCOCC1,1.48,1.26,0.488,1.02,1.33,0.544,1.13,0.541,1.3,-12.9 (active)
COC(=O)[C@@]1(Cc2ccc(OC)cc2)[C@H]2c3cc(C(=O)N(C)C)n(Cc4c(OC)[nH]cc(C)c4=O)c3C[C@H]2CN1C(=O)c1ccccc1,-0.13,0.66,0.66,0.324,0.326,-0.123,0.539,-0.144,0.59,0.151 (inactive)
CC(C)(C)OC(=O)CC[C@]1(C(=O)N2CCCCC2)N=C(c2ccc(OCCCO)cc2)O[C@H]1c1ccccc1N=[N+]=[N-],2.92,1.26,1.91,0.753,0.771,1.6,2.83,0.513,0.971,-12.8 (active)
